BoNT-A LC inh2 – blocks Botulinum neurotoxin A light chain protease; multiplex microsphere protease substrate cleavage, flow cytometry; inhibition, % at 10 µM; 360,000 compounds, 0.17% hits; AID 588499; note: plate controls were buffer without enzyme for full effect and enzyme alone for no effect
Autofluor counter – counter-screen for toxin protease inhibitors: compound fluorescence; AID 624483; 360,000 compounds, 3.1% hits; compound autofluorescence counterscreen, microsphere flow cytometry; hits give high values; fluorescence intensity (concentration not given with the values); in the data active = fluorescence intensity above about 16000; inconclusive = no clear call, values can overlap the other calls
BoNT F protease – blocks Botulinum neurotoxin F light chain protease | 360,000 compounds, 0.22% hits | Multiplex microsphere protease cleavage assay, flow cytometry | inhibition, % at 10 µM; in the data active = inhibition above about 35%, passing the limit was not always enough; inconclusive = no clear call, values can overlap the other calls; note: plate controls were buffer without enzyme for full effect and enzyme alone for no effect
Anthrax LF inh2 – anthrax lethal factor protease inhibition; 360,000 compounds, 0.12% hits; multiplex microsphere protease cleavage assay, LF; AID 588501; P15917; inhibition, % at 10 µM; note: plate controls were buffer without enzyme for full effect and enzyme alone for no effect
MazF activator – increases E. coli MazEF RNase cleavage of RNA; FAM/BHQ RNA-DNA oligo cleavage fluorescence, 5 h; activation, % at 20 µM; 350,000 compounds, 0.32% hits; in the data active = activation above about 50%
Target sequence (P0AE70 whole entry, looked up): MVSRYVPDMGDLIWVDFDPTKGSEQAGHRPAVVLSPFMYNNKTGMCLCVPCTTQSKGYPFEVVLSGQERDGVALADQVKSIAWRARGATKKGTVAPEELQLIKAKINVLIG
DUSP3 inh – blocks human VHR1 dual specificity phosphatase; 290,000 compounds, 0.52% hits; inhibition, % at 13.3 µM; recombinant VHR phosphatase, pNPP absorbance; in the data active = inhibition above about 50%
Target sequence (P51452 whole entry, looked up): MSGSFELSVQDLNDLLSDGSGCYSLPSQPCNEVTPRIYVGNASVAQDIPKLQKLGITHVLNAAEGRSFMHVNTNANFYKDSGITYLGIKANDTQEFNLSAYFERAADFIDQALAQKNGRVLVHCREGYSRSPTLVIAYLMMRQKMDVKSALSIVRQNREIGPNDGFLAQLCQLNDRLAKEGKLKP
* = called active by the depositor; ? = inconclusive; nt = no result shown; + = active, no number. This is a sample that favours compounds with a hit; in the whole collection about 4% have one here. Cut-off read from the data, not from the text of the source, unless noted: active = inhibition above about 30%; inconclusive = no clear call, values can overlap the other calls; inactive = below that.

SMILES | BoNT-A LC inh2 | Autofluor counter | BoNT F protease | Anthrax LF inh2 | MazF activator | DUSP3 inh
Cc1ccc(N=CC2=C(O)CC(c3ccco3)CC2=O)cc1 (stereo not drawn) | 10 | 17259* | 18 | -1 | 4 | 41
CN1CCc2nc3sc(C#N)c(N)c3c(-c3cccs3)c2C1 | 15 | 19864* | -12 | -1 | 14 | 18
Cc1[nH]c2ccccc2c1/C=C(\C#N)C(=O)NC1CC1 | -2 | 4539 | -10 | 2 | -7 | 19
COc1cc2c(cc1OC)CN(CC(=O)Nc1ccc(F)cc1)C(C(=O)O)C2 (stereo not drawn) | 2 | 3392 | 24 | 6 | 7 | 2
Cc1nc2nc(C)c(CCC(=O)NC(C)c3ccc4c(c3)OCCO4)c(C)n2n1 (stereo not drawn) | 0 | 3157 | 0 | 2 | 6 | 32
Cc1cc(C)c(C)c(OCC(=O)N2CCCCCC2)c1 | -1 | 9065 | 9 | 4 | 0 | 15
C=CCn1c(CNC(=O)c2ccco2)nnc1SCC(=O)c1ccccc1 | 0 | 4760 | 0 | 2 | 5 | 6
COc1cc(C(=S)N2CCCCC2)ccc1O | 0 | 7223 | -8 | -4 | 6 | nt
CC(C)(C)c1cnnn1-c1ccc(NC(=O)c2ccc3c(c2)OCO3)cc1 | -4 | 23470* | -5 | -2 | 1 | -11
O=C(CSc1ncnc2c1oc1ccccc12)Nc1ccc2c(c1)OCCO2 | -4 | 17420* | -4 | -2 | 6 | nt
Cc1ccc(OCCC(=O)OCC(=O)N2c3ccccc3CC2C)cc1 (stereo not drawn) | 0 | 3219 | -1 | 0 | 0 | -6
COc1ccc(C2=NOC3(CC(=O)N(c4ccc(F)cc4)C3=O)C2)c(OC)c1 (stereo not drawn) | 5 | 15217 | 7 | 2 | -6 | -6
CCCn1c2ccccc2c2cn[nH]c(=O)c21 | 1 | 3827 | -30 | 0 | 8 | 59*
CCCNC(=O)/C(C#N)=C1\N=C(NC(=O)c2ccco2)c2ccccc21 | 2 | 5056 | 6 | 4 | 90* | -10
O=C(CC1SC(=O)N(c2ccccc2)C1=O)Nc1ccccc1 (stereo not drawn) | 1 | 21831* | -4 | -3 | -15 | 18
CCOC(=O)C1CCCN(C(=O)c2ccco2)C1 (stereo not drawn) | 1 | 23110* | -1 | 3 | 9 | 15
COc1cccc(C2=NOC(C(=O)Nc3cc(C)on3)C2)c1OC (stereo not drawn) | 0 | 4643 | 2 | -6 | 3 | 0
Cc1ccccc1C(=O)N/N=C/c1ccncc1 | ? | 19987* | -1 | -2 | -7 | 11
COc1ccccc1NC(=O)CSc1nc2c(oc3ccccc32)c(=O)n1C | 1 | 5668 | 0 | 0 | 7 | 2
CCOc1cc(-c2nc(-c3ccc(C)nc3OCC)no2)cc(OCC)c1OCC | ? | 23089* | -1 | -6 | 0 | -13
Cc1ccc(NC2CCCN(C(=O)CCn3nccc3C)C2)cc1C (stereo not drawn) | 1 | 5863 | 2 | 1 | -16 | 54*
Cc1cc(/C=C\c2ccc3cc(N(C)C)ccc3[n+]2C)c(C)n1-c1ccccc1 | 16 | 3555 | + | -107 | 14 | nt
CCN1/C(=C\C(=S)Nc2ccccc2)Sc2ccccc21 | 39* | 3324 | -45 | -5 | 11 | 26
COC(=O)c1c(NC(=O)CN2CCC3(O)CCCCC3C2c2ccccc2OC)sc(C)c1C (stereo not drawn) | 0 | 1978 | -3 | -1 | 2 | -2
CCCCC(=O)Nc1cccc(NC(=O)c2ccc(Br)o2)c1 | 0 | 16352* | -2 | -4 | 6 | 5
SMILES | BoNT-A LC inh2 | Autofluor counter | BoNT F protease | Anthrax LF inh2 | MazF activator | DUSP3 inh
CCCn1nc(NC(=O)c2cccs2)c2cc3cc(C)ccc3nc21 | -2 | 3878 | ? | -6 | -5 | 12
CCOC(=O)c1cnn(-c2ccccc2)c1NC(=O)c1ccc(C)cc1 | -1 | 23981* | -6 | -2 | 6 | 37
CCOC(=O)c1c(N)sc(C(=O)N2CCOCC2)c1C | 0 | 11163 | 0 | 2 | 1 | 13
Cc1cccc(NS(=O)(=O)Cc2ccccc2)n1 | 0 | 4718 | ? | -6 | 13 | 18
CC(C)(C)c1csc(SCC(=O)Nc2ccc(Cl)cn2)n1 | 2 | 18967* | 1 | -8 | -6 | 13
Cc1ccc(S(=O)(=O)N2CCCCC2)cc1NC(=O)COC(=O)c1c(F)cccc1F | -1 | 4457 | -1 | 0 | 10 | 9
O=C(Cc1ccccc1)NCC(=O)N1CCCCCC1 | 2 | 22214* | 3 | 2 | 12 | 3
COC(=O)c1sccc1NC(=O)Nc1cccc(C)c1 | 0 | 2643 | -4 | -1 | 8 | 50*
CCOC(=O)N1CCN(c2c(-c3ccccc3)c3cc(Cl)ccc3[nH]c2=O)CC1 | 0 | 7826 | 9 | 0 | -1 | 11
C#CCOCCOCCOCCNc1nc(N2CCN(C(=O)CCCCCCCCCCNC(=O)Cn3cc(C[C@@H](C)O)nn3)CC2)nc(N2CCN(C(=O)CCCCCCCCCCNC(=O)[C@@H](CCC(=O)O)n3cc(CCCCCN)nn3)CC2)n1 | 0 | 3682 | -18 | -12 | 63* | nt
CCOc1ccc2nc(N3CCCCCC3)sc2c1 | 0 | 16527* | -4 | -4 | -6 | 25
Cc1ccc(C)c(N2CCN(S(=O)(=O)c3ccc4c(c3)CC(=O)N4C)CC2)c1 | 0 | 5965 | 3 | -4 | -7 | 13
O=C(CN1C(=O)S/C(=C/c2cccs2)C1=O)N1CCOCC1 | 0 | 2398 | -7 | -6 | 4 | 23
COc1ccc(-n2nnc3c(=O)n(Cc4ccccc4C)cnc32)cc1 | -1 | 11273 | -13 | -7 | -1 | 5
O=C(c1ccc(F)cc1)C1CCN(C(=O)NCc2ccccc2)CC1 | -1 | 24106* | -1 | 0 | 6 | 13
COc1ccc(/C=N/OC/C(O)=C(\C#N)c2nc3ccccc3[nH]2)cc1 | 4 | 22111* | 1 | 0 | 7 | 28
CCOc1ccc(N2C(=O)CSC23CCCCC3)cc1 | 0 | 3963 | 4 | 2 | -6 | -31
C=CCNc1nc(Cl)ncc1F | 0 | 9180 | -7 | -3 | 0 | 17
O=C(Nc1ncn[nH]1)c1ccc(Cl)c(S(=O)(=O)N2CCCCCC2)c1 | -1 | 16856* | 0 | 3 | 4 | 18
Cc1c(Cl)cccc1NC(=O)CC(C(=O)O)C1CCCO1 (stereo not drawn) | 1 | 22699* | 0 | -3 | 4 | 15

Screens as filed in PubChem BioAssay.
